# Assay results reported in the supplement of paper PMC11417369.
# In all, about 25,000 sequences were measured (“ln(normalized median fluorescence intensity)”: median about 9.3, highest 2% from about 10 on). This is one part of a sample in which the highest values are shown more often than they occur.
# Tested on: PF3D7_0420300 AP2 domain 1 (GST-tagged)
# Assay: gcPBM binding intensity (ln(normalized median fluorescence intensity)); higher = stronger DNA binding
# Outline: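 The binding buffer was 1× PBS containing 1% milk, 0.2 mg/ml BSA, 0.5% salmon testes DNA and 0.03% Triton X-100. In it, GST-tagged P. falciparum DNA-binding domains expressed in E. coli were applied for 1 h to an Agilent 4 × 180k array of primer-extended double-stranded 36-bp intergenic genomic probes plus negative controls. Binding intensity, read with Alexa488 anti-GST antibody and a 488 nm scan, is the highest Masliner-normalised natural-log median intensity across replicate spots of either probe orientation.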
row,Sequence,gcPBM binding intensity (ln)
1,AAAATGAATATAATGACGCACACTTAAAATTGTTAA [CACACA_site2509],9.29
2,TATATATATATATGTACACACACACCGATAAATAAA [CACACA_site8041],9.99
3,TTGGCATACGGACACACACACACACCCAGACATATA [CACACA_site4492],10.2
4,ACATATACAAAACACACACACAACGTTTTAATAAAT [CACACA_site1979],10.1
5,TAATTAACAAACTATAGTACACAAAATACTTCATAT [XGTACX_site6375],9.44
6,TATATATATATGTGTAGTACAACAAATATGAAAAAT [XGTACX_site4059],9.54
7,ATTATGTGCCAATACACACACACATATATATATATA [CACACA_site468],9.9
8,AATATAAATAAAAACACACACAATGGTACAGATATA [CACACA_site5930],10.1
9,CAAATAAATATTAAAAGTACACACAGATACACTAAT [XGTACX_site3749],9.88
10,TATAAATATACAAACACACATACAAACATATATATA [CACACA_site1120],9.91
11,TTTGGCTAGTCAAGTTGTACAAAAAAAAAAAAAAAA [XGTACX_site8382],8.58
12,AGATAAAAAAAGTACACACACACATATATATATATA [CACACA_site3072],9.82
13,GGAACTTATTTTTATACACACATATGTGCATATTAT [CACACA_site629],9.68
14,TATACAATCTATATAACACACATATTTATATAAAAT [CACACA_site1797],9.46
15,ATTATAATTACTCTAGTGCATTATAAATATGAATAA,8.93
16,CACAGATAAATTAACACACACACACGGATATTTATA [CACACA_site7788],10.2
17,GATAAAATAAAAGTGGGTACTTAAATATATATATAA [XGTACX_site8457],9.28
18,TATAACATAGGACACACACACATACATACACAAAAA [CACACA_site5062],10.2
19,CATACCTATAGACACACACACACACGCACGCACAAA [CACACA_site6374],10.2
20,AAATTTGGTGAAGGATGTACTTTACCTAATACTTGT [XGTACX_site4825],9.21
21,ACATATAAAATATATACACACATATAAATACATTAA [CACACA_site3867],9.75
22,TAAATAAATTTATACACACACACACCGATATATATA [CACACA_site4622],10.1
23,AACTTGTATTTATACACACACACACTGTCTTTTTTT [CACACA_site7009],10.3

row,Sequence,gcPBM binding intensity (ln)
1,CACATACAGATATATACACACAAATATATATACTCA [CACACA_site4591],9.76
2,TTAGGCAAGGCGGGGGGTACGTTTTTATATAATTAT [XGTACX_site8029],10.6
3,TAAACACCCATATAAACACACATACATACATACATA [CACACA_site5383],9.7
4,GAAAAGAAAAATAAACGTACATAAATATTAACATTA [XGTACX_site8213],9.2
5,TATAATAAATCAAATGCACACACACTAATAAAAAAA [CACACA_site7937],10.1
6,AACATTTTAAATTATACACACATTTTGAATATATAT [CACACA_site3470],9.54
7,TATATATATATATATGGTACAGTTTATGCCTTTTAA [XGTACX_site6695],9.14
8,TAAAGTATTACAACCACACACACACCGATATATTAT [CACACA_site9382],9.99
9,ATAGTATACAGACACACACACACACGGATATAAATA [CACACA_site6914],10.3
10,AAATAAATAAAAAACACACACAAATAAATAAATATA [CACACA_site2249],10.1
11,TTTACATATTTATATACACACTTTTGCGTGCGTGGT [CACACA_site6647],9.21
12,ATTATGAAATATCGTGCACACACGAATAATATAAGA [CACACA_site1294],9.42
13,ATAAATAAAAAACACACACACACACCCAAAAAAAAA [CACACA_site2624],10.1
14,AAATAAAGGAAATAAAAAGAAACCAATTTCGAATAT [CACACA_negctrl_site953],9.57
15,AAATATATATATAGTACATGCAGTAGATAATTTAAT [TGCATGCA_site299],9.51
16,TAAACACCCATATAAACACACATATAAACACCCATA [CACACA_site5382],9.84
17,CACAGATATATACATACACACATATATACACATATA [CACACA_site6323],9.72
18,TTTTTTTATAAAAATGAACACACACCGATATATATA [CACACA_site9161],9.63
19,GTGTTTTTATGTGAATGTACATATTTACTATCACAC [XGTACX_site2388],9.56
20,ATTATACACGCGCGCACACACAACAAAAAAAAAAAA [CACACA_site7630],9.69
21,AAAAAAAAAAAACACACACACACACCCACAAAATAT [CACACA_site1447],10.2
22,AAAAAAAAAAAATACACACAAACACAAATTAAATAA [CACACA_site3809],9.88
